The values below come from PubChem BioAssay (NCATS).

Results filed as inconclusive are left out. The source made the active and inactive calls. Unless noted, calls follow the shape of the dose curve; as a rule, active = well fitted curve in the direction sought with a large enough effect; inconclusive = small, poorly fitted or top-dose-only effect, or another doubt; inactive = no such curve, though single readings can be large; an effect the other way counts as inactive or inconclusive.

Experiment [1] can be described thus: qHTS Assay for Lipid Storage Modulators (AID 1519; calls by dose curve). To be noted: Drosophila S3 cells, BODIPY lipid droplet/cell ratio, laser cytometry, cells loaded with oleic acid. The essentials:
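Cells seeded at 5,000 per well were treated with compounds over a concentration series and loaded with oleic acid (400 uM, as added). Lipid droplet fluorescence (488 nm excitation, 500-530 nm channel) was read by laser-scanning cytometry and normalized to 20 uM Triacsin C.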

The target in experiment [2] is DNA repair nuclease/redox regulator APEX1 (Homo sapiens) (UniProt P27695). Kind of experiment: qHTS Validation Assay for Inhibitors of the Human Apurinic/apyrimidinic Endonuclease 1 (APE1) (AID 1705;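 also: TAMRA fluorescence gain over two minutes as APE1 cuts a quenched THF abasic duplex; % is scaled to controls: 0 for no effect and ±100 for the full control effect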). Summed up: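 Fluorogenic double-stranded THF abasic-site substrate (5'-TAMRA/3'-BHQ-2), 50 nM final. Enzyme preincubated with compound 15 min at room temperature, then substrate added. Kinetic fluorescence (ex 525/em 598 nm) read three times at 60 s intervals; activity taken as third-minus-first read difference.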
DNA repair nuclease/redox regulator APEX1 (Homo sapiens), sequence (P27695 whole entry, looked up): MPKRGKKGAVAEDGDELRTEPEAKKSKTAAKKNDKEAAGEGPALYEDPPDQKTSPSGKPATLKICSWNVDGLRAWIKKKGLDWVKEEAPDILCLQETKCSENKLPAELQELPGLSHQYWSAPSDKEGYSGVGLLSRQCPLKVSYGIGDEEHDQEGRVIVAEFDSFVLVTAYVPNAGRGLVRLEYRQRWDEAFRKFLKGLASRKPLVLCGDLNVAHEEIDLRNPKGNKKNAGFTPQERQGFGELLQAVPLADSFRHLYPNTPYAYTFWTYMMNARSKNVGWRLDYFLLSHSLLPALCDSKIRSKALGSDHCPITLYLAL
In general terms: In qHTS, concentration-response curves come from the screen itself.

Experiment [3] in a line: Counterscreen for APE1 Inhibitors: Fluorescent Dye Displacement Validation Assay (AID 1707).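 Also: plate controls were ThO with dsDNA and no compound for no effect and ThO without dsDNA for full effect.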 The essentials:
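Signal: ThO fluorescence (ex 480 nm/em 540 nm) on binding 50 nM dsDNA; displacement by test compound reduces it. Conditions: 250 nM dye, 50 mM Tris-HCl pH7.5, 2 mM MgCl2, 50mM NaCl, 0.01% Tween-20.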
In general terms: Counterscreens check selectivity or assay interference.

Experiment [4] has as its target Endonuclease 4 (Escherichia coli (strain K12)) (UniProt P0A6C1). Kind of experiment: Counterscreen for APE1 Inhibitors: qHTS Validation Assay for Inhibitors of Endonuclease IV (AID 1708). Also: % is scaled to controls: 0 for no effect and ±100 for the full control effect. Summed up: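 The reaction buffer contained 50 mM Tris-HCl pH 7.5, 50 mM NaCl, 2 mM MgCl2, 1 mM DTT and 0.01% Tween-20. Incision of a 50 nM fluorophore/quencher THF substrate by 2 nM enzyme was measured kinetically.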

Experiment [5] can be described thus: qHTS for differential inhibitors of proliferation of Plasmodium falciparum line 7G8 (AID 1815).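 Also: potency is read from the fitted curve at half-maximal effect; parasite growth measured after three days of incubation.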
Experiment [6] can be described thus: qHTS for differential inhibitors of proliferation of Plasmodium falciparum line GB4 (AID 1816).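 Also: potency is read from the fitted curve at half-maximal effect; parasite growth measured after 72 h incubation.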 To be noted: Potency: Plasmodium falciparum GB4 proliferation inhibition.
Experiment [7] can be described thus: qHTS for differential inhibitors of proliferation of Plasmodium falciparum line D10 (AID 1877).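 Also: parasites grown with compound for 72 h before DNA staining; plate controls were vehicle wells for no effect and reference inhibitor wells for full effect.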
Experiment [8] in a line: qHTS for differential inhibitors of proliferation of Plasmodium falciparum line W2 (AID 1883).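 Also: potency is read from the fitted curve at half-maximal effect; parasites grown with compound for 72 h before lysis and staining.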 As to conditions: Potency: Plasmodium falciparum W2 proliferation inhibition.
Experiment [9] is described as follows: qHTS for differential inhibitors of proliferation of Plasmodium falciparum line HB3 (AID 1886).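 Also: parasites grown with compound for 72 h before SYBR Green readout; plate controls were vehicle for no effect and reference inhibitor for full effect.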 As to conditions: Potency: Plasmodium falciparum HB3 proliferation inhibition.
Experiment [10] concerns the target Ferritin light chain (Equus caballus) (UniProt P02791). Kind of experiment: qHTS Validation Assay for Identification of Novel General Anesthetics (AID 2323). Also: % is scaled to controls: 0 for no effect and ±100 for the full control effect. Summed up:
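Horse-spleen apoferritin (10 uM) in PBS with 50% saturated 1-aminoanthracene; compounds pin-transferred, 10 min at room temperature. Fluorescence read at 380/535 nm, normalized to free 1-AMA and 1-AMA/apoferritin values; four-parameter Hill fit.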

Experiment [11] addresses ATP-dependent DNA helicase Q1 (Homo sapiens) (UniProt P46063). Kind of experiment: qHTS Validation Assay for Inhibitors of RecQ-Like Dna Helicase 1 (RECQ1) (AID 2353).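 Also: plate controls were DMSO vehicle for no effect and enzyme-free control for full effect.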 The essentials:
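RECQ1T1 50 nM; forked duplex (20 bp + 30-nt ss tails) 200 nM, ATP 2 mM final; pH 8.0, 2 mM MgCl2, 2.5 ug/ml poly(dI-dC); 15 min compound preincubation; discontinuous kinetic read over 2 h at RT.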

Experiment [12] in a line: Validation screen for inhibitors of Lassa infection (AID 463096; calls by dose curve; also: % is scaled to controls: 0 for no effect and ±100 for the full control effect).
The nature of experiment [13]: Validation screen for small molecules that induce DNA re-replication in MCF 10A normal breast cells (AID 463097). Also: 0% is about no effect; nearly all actives have a fitted effect of over 60% in size. Summed up: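 MCF 10A cells exposed to compound 48 hr at 37 C, 5% CO2, then Hoechst-stained 40 min. Laser-scanning imaging of nuclear DNA content (405 nm ex, 500-530 nm em); re-replication scored as rise in nuclei with elevated fluorescence intensity.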
Experiment [14] is described as follows: Quantitative high throughput screen for delayed death inhibitors of the malarial parasite plastid, 96 hour incubation (AID 488745). Also: % is scaled to controls: 0 for no effect and ±100 for the full control effect; nearly all actives have a fitted effect of over 70% in size. Summed up: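 Two-generation (96 h) exposure of luciferase-reporter P. falciparum in erythrocytes, 2% hematocrit, 0.1% parasitemia final, 37 C, 5% CO2, RPMI 1640 with 0.5% Albumax. Growth inhibition scored by reduced luminescence.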

The nature of experiment [15]: Quantitative high throughput screen for delayed death inhibitors of the malarial parasite plastid, 48 hour incubation (AID 488752). Also: % is scaled to controls: 0 for no effect and ±100 for the full control effect; nearly all actives have a fitted effect of over 65% in size. Summed up:
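Cultures: infected erythrocytes at final 2% hematocrit and 0.1% parasitemia in Albumax-supplemented RPMI. Parasites express integrated firefly luciferase. Incubation with compound lasts 48 h before luminescent detection of remaining reporter activity.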

The target in experiment [16] is M-phase phosphoprotein 8 (Homo sapiens) (UniProt Q99549). Kind of experiment: qHTS Validation Assay for Inhibitors for MPP8 Chromodomain Interactions with Methylated Histone Tails (AID 488949). Also: top concentration of the series differs between compounds; % is scaled to controls: 0 for no effect and ±100 for the full control effect; nearly all actives have a fitted effect of over 55% in size. Summed up: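 MPP8 (50 nM) was pre-bound to 50 nM biotinylated H3(1-18)K9me3 peptide in PBS pH 7.4 with 0.01% Tween-20. Compounds were then added for 30 min at room temperature, and complex disruption was read by AlphaScreen with streptavidin donor and nickel-chelate acceptor beads.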
M-phase phosphoprotein 8 (Homo sapiens), sequence (Q99549 whole entry, looked up): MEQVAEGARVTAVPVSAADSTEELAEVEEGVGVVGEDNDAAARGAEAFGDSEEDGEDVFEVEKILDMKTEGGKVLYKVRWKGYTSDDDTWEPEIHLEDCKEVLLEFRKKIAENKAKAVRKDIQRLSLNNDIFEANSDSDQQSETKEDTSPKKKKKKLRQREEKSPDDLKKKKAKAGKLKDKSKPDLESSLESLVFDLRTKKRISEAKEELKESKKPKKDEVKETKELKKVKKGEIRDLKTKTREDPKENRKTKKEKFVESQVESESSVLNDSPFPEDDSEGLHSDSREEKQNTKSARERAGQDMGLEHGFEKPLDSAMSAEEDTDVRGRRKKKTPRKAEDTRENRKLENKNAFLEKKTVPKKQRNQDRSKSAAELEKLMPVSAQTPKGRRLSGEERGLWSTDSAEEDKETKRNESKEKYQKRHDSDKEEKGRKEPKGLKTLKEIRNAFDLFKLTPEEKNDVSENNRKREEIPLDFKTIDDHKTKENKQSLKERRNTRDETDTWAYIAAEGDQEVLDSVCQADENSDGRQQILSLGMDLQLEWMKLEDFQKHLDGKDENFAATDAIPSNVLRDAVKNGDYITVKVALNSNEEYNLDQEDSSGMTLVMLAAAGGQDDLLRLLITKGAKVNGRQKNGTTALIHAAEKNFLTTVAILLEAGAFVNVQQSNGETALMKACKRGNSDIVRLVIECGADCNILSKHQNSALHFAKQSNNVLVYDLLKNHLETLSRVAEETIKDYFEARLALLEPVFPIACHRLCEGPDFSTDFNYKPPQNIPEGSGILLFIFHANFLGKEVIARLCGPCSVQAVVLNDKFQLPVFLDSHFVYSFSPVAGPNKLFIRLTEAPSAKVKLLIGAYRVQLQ

In experiment [17] the target is Transient receptor potential cation channel subfamily V member 1 (Homo sapiens) (UniProt Q8NER1). Kind of experiment: HTS Assay for Compounds that Act as Enhancers of the Vanilloid Receptor 1 (AID 488979). Also: 0% is about no effect. Summed up:
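Calcium influx kinetics via Fluo-8 (480/520 nm) in TRPV1-expressing cells, 2000/well cultured overnight at 35.5C. Compound-alone read 3 min (agonist phase), followed by EC20 capsaicin challenge for 2 min (enhancer phase).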

In experiment [18] the target is Thyrotropin receptor (Homo sapiens) (UniProt P16473). The experiment is described as follows: qHTS Assay for Antagonists of the Thyroid Stimulating Hormone Receptor (AID 488980). Also: 0% is about no effect. Summed up: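 TSHR-transfected HEK293 cells (2000/well) in HEPES-buffered HBSS with 70 uM RO 20-1724 were stimulated with 4 nM TSH (EC80, final) in the presence of compound. cAMP was measured by HTRF competition after lysis and 30 min at RT.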

Experiment [19] has as its target Thyrotropin-releasing hormone receptor (Homo sapiens) (UniProt P34981). The experiment is described as follows: qHTS for Small Molecule Agonists and Allosteric Enhancers of Human TRH Receptor: Validation Screen for Agonists (AID 493127;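 active = calcium activation more than 3 SD above the typical response in the agonist read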;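 also: intracellular calcium rise by fluo-8 fluorescence before TRH EC20 addition; 0% is about no effect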). To be noted: TRH receptor agonist cell assay; at 2 µM; stronger effect = higher value. Summed up:
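Kinetic fluorescence assay of agonist-induced calcium release: overnight-plated TRHR cells, room-temperature fluo-8 loading, baseline then compound addition with per-second reads.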

For experiment [20], the target named is Galactokinase (Homo sapiens) (UniProt P51570). Kind of experiment: qHTS Validation Assay for Inhibitors of Human Galactokinase (GALK) (AID 493189). Also: 0% is about no effect. The essentials: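 GALK (5 nM) with 35 uM ATP and 100 uM galactose in HEPES pH 8.0 with MgCl2, NaCl, DTT and BSA. Reaction ran 1 h at room temperature. Residual ATP read by Kinase-Glo Plus luminescence.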
Galactokinase (Homo sapiens), sequence (P51570 whole entry, looked up): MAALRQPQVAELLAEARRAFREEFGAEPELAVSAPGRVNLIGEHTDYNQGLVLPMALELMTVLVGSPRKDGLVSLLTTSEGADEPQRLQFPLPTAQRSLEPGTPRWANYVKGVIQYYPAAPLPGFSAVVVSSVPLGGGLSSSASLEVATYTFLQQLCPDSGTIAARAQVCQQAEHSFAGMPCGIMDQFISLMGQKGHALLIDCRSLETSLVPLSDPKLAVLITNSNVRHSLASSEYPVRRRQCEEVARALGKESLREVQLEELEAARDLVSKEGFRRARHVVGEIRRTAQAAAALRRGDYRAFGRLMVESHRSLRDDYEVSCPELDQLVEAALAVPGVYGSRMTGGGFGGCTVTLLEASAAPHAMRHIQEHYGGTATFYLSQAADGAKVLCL
Experiment [21] is described as follows: Validation screen for small molecules that induce DNA re-replication in SW480 colon adenocarcinoma cells (AID 504364). Also: 0% is about no effect. The essentials:
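Hoechst-stained SW480 nuclei, imaged at 405 nm excitation after 48 hr compound exposure, were counted for elevated DNA content as the re-replication signal.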

Experiment [22] deals with Voltage-gated inwardly rectifying potassium channel KCNH2 (Homo sapiens) (UniProt Q12809). The experiment is described as follows: qHTS Assay for Small Molecule Inhibitors of the Human hERG Channel Activity (AID 588834).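 Also: top concentration of the series differs between compounds; % is scaled to controls: 0 for no effect and ±100 for the full control effect; lower thallium flux fluorescence means stronger hERG block; nearly all actives have a fitted effect of over 50% in size.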 Summed up:
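Thallium serves as surrogate for K+ influx through BacMam-delivered hERG in U2OS cells. Compounds are added for about 10 minutes after dye loading; stimulation buffer then starts flux, monitored kinetically on FDSS.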

For experiment [23], the target named is Tumor susceptibility gene 101 protein (Homo sapiens) (UniProt Q99816). The experiment is described as follows: qHTS Assay for Iinhibitors of HIV-1 Budding by Blocking the Interaction of PTAP/TSG101: Hit Validation (AID 651600). Also: % is scaled to controls: 0 for no effect and ±100 for the full control effect; nearly all actives have a fitted effect of over 70% in size. The essentials:
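Fluorescence polarization binding assay: Tsg101 binding domain (10 uM) mixed with compounds and FITC-labeled PTAP peptide (50 nM) in HEPES pH 7.5, 0.15 M NaCl, 0.01% Tween 20, EDTA, TCEP; 20 min at r.t.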

Experiment [24] relates to Zika virus NS2B-NS3 protease (unlinked). The experiment is described as follows: Optimization of GU AMC qHTS for Zika virus inhibitors: Unlinked NS2B-NS3 protease assay (AID 1347151).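 Also: 0% = no-inhibitor control and -100% = no-enzyme control; nearly all actives have a fitted effect of over 80% in size.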 Summed up: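 Noncovalent NS2B hydrophilic domain–NS3 protease complex (25 nM final) in 10 mM Tris-HCl pH 8.0, 0.01% Tween 20; AMC substrate, room temperature 15 min (~20% conversion); fluorescence change normalized, 4-parameter Hill fit.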

Experiment [25] concerns Zika virus NS2B-NS3 protease. Kind of experiment: Primary screen GU AMC qHTS for Zika virus inhibitors (AID 1347154).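 Also: 0% = no-inhibitor control and -100% = no-enzyme control; nearly all actives have a fitted effect of over 70% in size.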 The essentials:
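Fluorogenic AMC-substrate cleavage by noncovalent NS2B-NS3 protease complex (25 nM, pH 8.0 Tris buffer with Tween 20) followed for 15 minutes at room temperature (~20% conversion). Percent inhibition from ex340/em450 signal change, fitted by 4-parameter Hill equation.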

The nature of experiment [26]: Vero cells viability qHTS for Zika virus inhibitors (AID 1347167). Also: % is scaled to controls: 0 for no effect and ±100 for the full control effect. The essentials: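 Luminescent ATP readout (CellTiter Glo) after 30 min at 37 degrees C gives viability; cells in DMEM + 4% FBS were treated 24 to 48 hours with compound, following overnight attachment.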
The nature of experiment [27]: Tertiary RLuc qRT-PCR qHTS assay for Zika virus inhibitors (AID 1347169). Also: top concentration of the series differs between compounds; % is scaled to controls: 0 for no effect and ±100 for the full control effect; nearly all actives have a fitted effect of over 55% in size. Summed up:
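Vero cells (1,000/well) infected with recombinant ZIKV-RLuc (Cambodian) at MOI 1-2 after compound addition, 48-72 hrs at 37 degrees C. Live-cell Renilla luciferase substrate added; luminescence read after 1-1.5 hrs.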
Background: Real-time PCR tracks product formation cycle by cycle.

A short description of experiment [28]: Confirmatory qHTS for small molecule stabilizers of the endoplasmic reticulum resident proteome: Secreted ER Calcium Modulated Protein (SERCaMP) assay (AID 1508628).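 Also: SH-SY5Y cells given compound 16 h then thapsigargin 100 nM for 4 h; % is scaled to controls: 0 for no effect and ±100 for the full control effect; nearly all actives have a fitted effect of over 40% in size.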 The essentials:
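GLuc-SERCaMP-expressing SH-SY5Y cells, pretreated 16 h with compound, are challenged with thapsigargin to empty ER calcium stores; after 4 h, coelenterazine is added directly to the medium and luminescence is imaged.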

ATP-dependent DNA helicase Q1 (Homo sapiens), sequence (P46063 whole entry, looked up): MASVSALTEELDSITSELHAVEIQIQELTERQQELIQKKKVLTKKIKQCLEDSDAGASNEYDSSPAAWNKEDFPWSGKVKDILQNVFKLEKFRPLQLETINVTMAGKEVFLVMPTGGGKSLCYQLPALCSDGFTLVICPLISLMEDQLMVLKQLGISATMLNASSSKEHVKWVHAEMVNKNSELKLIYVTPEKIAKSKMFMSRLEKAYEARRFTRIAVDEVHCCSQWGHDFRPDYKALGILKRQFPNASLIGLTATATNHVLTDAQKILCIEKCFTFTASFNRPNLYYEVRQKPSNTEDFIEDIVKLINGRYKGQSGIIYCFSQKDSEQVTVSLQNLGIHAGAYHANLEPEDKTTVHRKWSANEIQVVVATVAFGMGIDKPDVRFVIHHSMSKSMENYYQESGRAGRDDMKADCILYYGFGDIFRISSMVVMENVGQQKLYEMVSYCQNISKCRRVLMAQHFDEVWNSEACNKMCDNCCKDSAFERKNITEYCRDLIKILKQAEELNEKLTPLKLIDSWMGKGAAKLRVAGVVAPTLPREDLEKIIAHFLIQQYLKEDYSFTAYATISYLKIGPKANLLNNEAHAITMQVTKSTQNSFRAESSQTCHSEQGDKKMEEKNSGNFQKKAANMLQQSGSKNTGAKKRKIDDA
Transient receptor potential cation channel subfamily V member 1 (Homo sapiens), sequence (Q8NER1 whole entry, looked up): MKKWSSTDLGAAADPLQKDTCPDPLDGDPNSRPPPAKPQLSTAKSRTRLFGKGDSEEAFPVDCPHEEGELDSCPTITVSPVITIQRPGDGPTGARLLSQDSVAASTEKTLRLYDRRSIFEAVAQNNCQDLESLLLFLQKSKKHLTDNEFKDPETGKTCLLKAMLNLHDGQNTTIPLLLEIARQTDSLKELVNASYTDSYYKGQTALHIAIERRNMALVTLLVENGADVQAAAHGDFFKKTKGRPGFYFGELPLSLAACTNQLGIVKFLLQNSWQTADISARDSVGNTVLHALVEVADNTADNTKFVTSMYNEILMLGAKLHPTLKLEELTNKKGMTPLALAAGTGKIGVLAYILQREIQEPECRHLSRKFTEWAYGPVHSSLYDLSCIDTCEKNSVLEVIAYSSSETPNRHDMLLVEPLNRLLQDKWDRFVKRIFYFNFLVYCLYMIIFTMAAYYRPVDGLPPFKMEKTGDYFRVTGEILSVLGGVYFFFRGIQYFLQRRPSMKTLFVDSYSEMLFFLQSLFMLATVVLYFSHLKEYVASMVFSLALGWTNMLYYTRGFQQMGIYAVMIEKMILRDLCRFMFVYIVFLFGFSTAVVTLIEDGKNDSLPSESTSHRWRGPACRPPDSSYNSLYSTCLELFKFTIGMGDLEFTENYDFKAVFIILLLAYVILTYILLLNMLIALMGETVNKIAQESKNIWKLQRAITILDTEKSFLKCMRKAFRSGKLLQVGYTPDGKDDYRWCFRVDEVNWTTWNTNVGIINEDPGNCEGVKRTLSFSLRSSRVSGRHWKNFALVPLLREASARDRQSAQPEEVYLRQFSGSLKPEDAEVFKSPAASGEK
Voltage-gated inwardly rectifying potassium channel KCNH2 (Homo sapiens), sequence (Q12809 whole entry, looked up): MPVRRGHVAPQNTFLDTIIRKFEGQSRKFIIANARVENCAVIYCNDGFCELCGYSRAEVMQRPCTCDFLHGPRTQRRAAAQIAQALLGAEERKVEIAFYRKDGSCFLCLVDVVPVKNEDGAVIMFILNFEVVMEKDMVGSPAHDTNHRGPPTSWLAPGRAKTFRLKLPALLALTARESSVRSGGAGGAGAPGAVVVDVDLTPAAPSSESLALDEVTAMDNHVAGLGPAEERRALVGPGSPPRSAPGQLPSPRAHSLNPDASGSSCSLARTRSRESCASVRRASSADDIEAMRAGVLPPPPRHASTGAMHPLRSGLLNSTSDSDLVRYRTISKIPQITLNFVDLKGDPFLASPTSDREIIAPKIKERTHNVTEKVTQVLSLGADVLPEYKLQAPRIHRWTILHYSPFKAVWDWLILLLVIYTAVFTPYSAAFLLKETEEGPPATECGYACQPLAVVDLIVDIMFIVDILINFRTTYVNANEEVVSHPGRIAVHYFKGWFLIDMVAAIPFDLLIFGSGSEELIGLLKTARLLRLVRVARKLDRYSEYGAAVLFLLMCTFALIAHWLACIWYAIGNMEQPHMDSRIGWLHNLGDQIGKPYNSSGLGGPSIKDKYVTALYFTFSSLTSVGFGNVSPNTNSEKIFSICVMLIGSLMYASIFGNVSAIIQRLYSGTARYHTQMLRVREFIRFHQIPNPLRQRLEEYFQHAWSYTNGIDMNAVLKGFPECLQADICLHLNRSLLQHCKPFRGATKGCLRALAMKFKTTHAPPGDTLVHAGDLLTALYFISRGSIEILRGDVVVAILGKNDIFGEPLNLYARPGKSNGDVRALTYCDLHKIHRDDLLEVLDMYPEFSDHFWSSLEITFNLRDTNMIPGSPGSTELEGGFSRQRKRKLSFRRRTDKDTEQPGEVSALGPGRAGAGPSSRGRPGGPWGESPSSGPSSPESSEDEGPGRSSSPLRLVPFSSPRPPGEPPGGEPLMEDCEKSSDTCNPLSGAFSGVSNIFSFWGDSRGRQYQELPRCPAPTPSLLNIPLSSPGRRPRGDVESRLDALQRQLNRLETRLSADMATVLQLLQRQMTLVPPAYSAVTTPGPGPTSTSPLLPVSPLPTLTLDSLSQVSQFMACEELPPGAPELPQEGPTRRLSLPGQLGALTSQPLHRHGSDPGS
Tumor susceptibility gene 101 protein (Homo sapiens), sequence (Q99816 whole entry, looked up, the tested form may be a part): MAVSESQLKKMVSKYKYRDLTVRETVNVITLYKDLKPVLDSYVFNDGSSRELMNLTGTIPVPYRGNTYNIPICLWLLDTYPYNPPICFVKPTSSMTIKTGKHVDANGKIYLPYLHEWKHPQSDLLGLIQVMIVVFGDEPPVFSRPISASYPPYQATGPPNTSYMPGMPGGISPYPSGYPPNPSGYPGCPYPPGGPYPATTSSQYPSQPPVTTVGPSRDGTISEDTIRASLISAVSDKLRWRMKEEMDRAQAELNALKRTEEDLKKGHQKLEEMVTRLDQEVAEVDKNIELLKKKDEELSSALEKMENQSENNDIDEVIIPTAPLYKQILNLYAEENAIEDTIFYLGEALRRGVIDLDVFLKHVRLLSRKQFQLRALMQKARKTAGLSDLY
Ferritin light chain (Equus caballus), sequence (P02791 2-175 limits assumed): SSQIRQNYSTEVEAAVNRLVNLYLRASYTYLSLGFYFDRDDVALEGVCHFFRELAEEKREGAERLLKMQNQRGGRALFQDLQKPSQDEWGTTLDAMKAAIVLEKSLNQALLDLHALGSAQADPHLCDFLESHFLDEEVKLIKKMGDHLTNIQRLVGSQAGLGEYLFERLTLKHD

Regarding `C=CCN1CCC2(C)c3cc(O)ccc3CC1C2C` (stereo unspecified), in experiment [1] (at 57.5 µM (top of the series)), the activity change, negative = inhibition was -2.86% (inactive). For the same compound, the max response in [1] (measured here: cell count channel max response) was determined as 24.1%; in experiment [1] (measured here: lipid channel max response), 21.8%. In addition, the Potency result in experiment [2], in experiment [3], in experiment [7], in experiment [9], in [11] and in [12] was “inactive” throughout. Besides, the Potency result in experiment [13], in experiment [14], in experiment [15], in experiment [16], in [21] and in experiment [22] was “inactive” throughout. Moreover, the Potency entry in experiment [25], in [26], in [27] and in [28] was “inactive” each time. Further, the compound was called inactive in experiment [4], in [10], in [17], in [18], in [20] and in [23]. The outcome in experiment [24] was inactive. Besides, the Potency was 7.08 µM (active) in experiment [5], 12.6 µM (active) in experiment [6] and 5.62 µM (active) in [8]. Further, the activation in [19] was 1.19% (inactive).
As to `CN1CC[C@@H]2CN3CCc4cccc(c43)[C@@H]2C1`, in experiment [25], the Potency entry was “inactive”.
